Screening data deposited in PubChem by several laboratories.
Gli-Sufu antag: antagonists of Gli-Sufu signaling. AID 588413. Sufu-KO-LIGHT fibroblasts, Gli luciferase reporter luminescence. actives 0.74% (n = 340,000). inhibition, % at 5 µM;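 active means inhibition above about 55%, limit read from the data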;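 further: 0% = DMSO-treated cells and 100% = wells with medium but no cells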
Jurkat NFkB inh: lowers PMA/ionomycin-induced NF-kB signal in Jurkat cells. PMA/ionomycin-induced NF-kB luciferase reporter, luminescence. inhibition, % at 4 µM. actives 0.53% (n = 330,000). AID 435003; in the data active means inhibition above about 50%
697 NFkB inh: inhibitors of the PMA/ionomycin-induced NF-kB reporter in 697 B cells; 697 B-cell NF-kB luciferase reporter, 16 h; inhibition, % at 4 µM; actives 0.33% (n = 330,000); AID 435022; in the data active means inhibition above about 35%
TAG inh: inhibitors of triacylglycerol accumulation | H9c2 cells, Nile Red lipid (TAG) fluorescence; cells loaded with 200 µM oleic acid | inhibition, % at 12.5 µM | actives 0.66% (n = 230,000);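 active means pattern-corrected inhibition of lipid staining of at least 50% with the nuclear-stain viability signal not falling by more than 50%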;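 further: 0% = DMSO wells and 100% = triacsin C control wells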
COUP-TFII inh: inhibitors of human COUP-TFII (NR2F2) | actives 0.7% (n = 370,000) | HEK293T NGFI-A luciferase reporter, luminescence | inhibition, % at 8.6 µM | AID 686940;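 active means inhibition above a per-plate cutoff, mean inhibition of test wells between control levels plus 3 SD, cut at about 38% in these data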;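 further: cells cotransfected with COUP-TFII expression vector driving the NGFI-A reporter; 0% = median of COUP-TF2 test wells and 100% = reporter-only cells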
Target sequence (P24468 whole entry, looked up): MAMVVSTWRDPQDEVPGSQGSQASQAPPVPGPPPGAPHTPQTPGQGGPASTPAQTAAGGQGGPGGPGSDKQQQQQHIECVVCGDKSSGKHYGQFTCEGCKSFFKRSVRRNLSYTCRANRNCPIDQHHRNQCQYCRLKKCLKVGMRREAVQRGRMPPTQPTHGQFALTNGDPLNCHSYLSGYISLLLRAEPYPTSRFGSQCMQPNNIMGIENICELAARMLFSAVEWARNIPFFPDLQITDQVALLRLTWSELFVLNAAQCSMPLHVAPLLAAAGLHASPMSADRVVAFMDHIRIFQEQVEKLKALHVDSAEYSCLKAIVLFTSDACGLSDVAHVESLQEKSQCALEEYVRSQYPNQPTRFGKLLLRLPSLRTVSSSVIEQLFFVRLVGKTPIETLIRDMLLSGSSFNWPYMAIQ
Cardio protect: protects H9c2 cardiomyocytes from peroxide injury; H2O2 injury protection, ATPLite, 2 h; protection from H2O2 cell death, % at 20 µM; actives 0.63% (n = 360,000); AID 588492;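 active means compounds giving at least 50% protection of heart cells from peroxide-induced death in the single-dose screen, raw or plate-pattern-corrected value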;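 further: 0% = DMSO wells with peroxide and 100% = DMSO wells without peroxide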
Jurkat NFkB conf: inhibitors of the PMA/ionomycin-induced NF-kB reporter in Jurkat cells, retest; inhibition, % at 4 µM; AID 435020; actives 27% (n = 2,700); shares compounds with Jurkat NFkB inh; Jurkat NF-kB luciferase, 16 h;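 active means inhibition reaching about 45% at 4 µM in either replicate, limit read from the data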;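 further: plate controls were PMA/ionomycin stimulated DMSO wells for no effect and unstimulated DMSO wells for full effect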
The depositor's hits bear a star; x = no result shown. This is a sample that favours compounds with a hit; in the whole collection about 2.6% have one here.

SMILES	Gli-Sufu antag	Jurkat NFkB inh	697 NFkB inh	TAG inh	COUP-TFII inh	Cardio protect	Jurkat NFkB conf
O=C(NCCc1ccccc1)C(=O)NCC1CCCN1S(=O)(=O)c1ccccc1 (stereo not drawn)	-4	56*	-21	4	28	23	7
Cc1cc(Cl)c(S(=O)(=O)Nc2ccc3c(c2)OCO3)cc1OCC(=O)NC1CCCCC1	7	16	4	x	15	4	x
COC(=O)[C@H](C(C)C)N1Cc2nnn(CC3CCCCC3)c2-c2cc(F)ccc2S1(=O)=O	x	x	x	x	6	x	x
C=CCn1c(SCC(=O)C(C)(C)C)nnc1-c1ccc(Cl)cc1	x	x	x	x	-1	x	x
COc1ccc(/C=N/NC(=O)CCn2cnc(-c3ccccc3)c2-c2ccccc2)cc1	22	57*	8	40	-62	-7	27
CN1/C(=C/c2cccc[n+]2CCO)Sc2ccccc21	13	0	-13	x	11	2	x
Cc1cc(Nc2ccccc2Cl)c2ccccc2n1	22	15	-16	-4	-9	-8	x
Cc1ccccc1C=Nc1ccccc1C(N)=O	-3	54*	2	x	6	3	11
CC(=O)Nc1ccc(-c2nc3cc(Cl)ccc3o2)cc1	-116	-152	-239	-21	-52	-6	-99
Nn1c(SCC(=O)N2CCOCC2)nnc1-c1cc(-c2ccc(F)cc2)n[nH]1	x	x	x	x	-10	x	x
CCOc1ccccc1C(=O)N1CCN(c2cccc(Cl)c2)CC1	59*	81*	-81	x	-67	-2	42
CN(c1ccccc1)S(=O)(=O)c1cccc(NC(=O)c2ccc(Cl)c([N+](=O)[O-])c2)c1	6	63*	-5	31	16	-29	10
COC(=O)Cc1nnn2c1[C@H](C)[C@@H](OC)c1ccc(C(F)(F)F)cc1-2	x	x	x	x	2	x	x
CCN(CC)S(=O)(=O)c1cccc(C(=O)OC2CC(C)OC2=O)c1 (stereo not drawn)	1	12	12	x	6	-1	x
O=C(CSc1nnc(SCc2cccc3ccccc23)s1)Nc1ccccc1-c1ccccc1	x	x	x	x	10	x	x
CC(C)[C@H](NC(=O)CC1CCCC1)C(=O)N1CCC[C@H]1C(=O)NCc1ccccc1	x	x	x	x	-7	x	x
COC(=O)[C@]12C[C@H](CC(=O)N3CCSCC3)C(=O)N(CCC3=CCCCC3)C1=C[C@H](C(C)(C)C)O[C@@H]2C	x	x	x	x	11	x	x
CC1CCc2nc3sc4c(c3c(N)c2C1)CCCC4 (stereo not drawn)	-44	-78	-98	x	-65	-16	x
CCCN1CCCCC(NC(C)=O)C1=O (stereo not drawn)	x	x	x	x	-12	x	x
Cc1cc(C)cc(-c2nnc(SCc3ccc(C(=O)O)cc3)o2)c1	-1	-17	-14	-2	11	1	x
O=C(Nc1cccnc1)c1ccc(COc2cc(Cl)ccc2Cl)o1	23	57*	-1	20	-4	-23	8
CCOC(=O)[C@@]12CCCC3=C1N(CCC3)C(=O)[C@H]2CC(=O)NCC12CC3CC(CC(C3)C1)C2	x	x	x	x	3	x	x
COc1ccc(-c2cc(C(=O)NN=Cc3ccc(C)s3)[nH]n2)cc1	x	x	x	x	-39	x	x
Cc1ccc(C(=O)CC(=O)c2ccccc2)cc1	-55	-133	-160	x	-36	20	x
CC(=O)O[C@H]1C(=O)[C@@]2(C)C([C@H](OC(=O)c3ccccc3)[C@]3(O)C[C@H](OC(=O)[C@H](O)[C@@H](NC(=O)c4ccccc4)c4ccccc4)C(C)=C1C3(C)C)[C@]1(OC(C)=O)CO[C@@H]1C[C@H]2O (stereo partly drawn)	-2	67*	-35	x	-11	3	70*
SMILES	Gli-Sufu antag	Jurkat NFkB inh	697 NFkB inh	TAG inh	COUP-TFII inh	Cardio protect	Jurkat NFkB conf
CCOc1cc(S(=O)(=O)N2CC=C(c3ccc(F)cc3)CC2)c(OCC)cc1-n1cnnn1	1	56*	-61	x	-5	1	23
CC(=O)c1ccc(NC(=O)Nc2ccc(Cl)cc2)cc1	-67	-153	-128	x	-35	-16	-84
CCOC(=O)CC[C@@]1(C(=O)OCC)C[C@@H](CC(=O)NCc2ccc(OC)c(OC)c2)C(=O)N2CCCC=C21	x	x	x	x	-13	x	x
CNc1ccc(/C=C(\C#N)c2ccccn2)cc1[N+](=O)[O-]	-41	-195	-59	-8	-15	-7	-50
CC1=C(C(=O)Nc2cccc(F)c2)C(c2ccsc2)C2=C(CC(C)(C)CC2=O)N1 (stereo not drawn)	14	50*	-33	47	3	7	7
O=C(Nc1ccc2c(c1)OCO2)O[C@@H]1CC[C@@]23CCCN2C(=O)CCC[C@H]3C1	x	x	x	x	-14	x	x
O=[N+]([O-])c1ccc(CN2CCOCCOCCN(Cc3ccc([N+](=O)[O-])cc3)CCOCC2)cc1	23	11	7	x	x	1	x
COc1ccc(NC(=S)N2CCN(Cc3ccccc3)CC2)cc1	1	-3	3	6	-8	0	x
Cc1ccc(S(=O)(=O)CCC(=O)OC2CC(C)OC2=O)cc1 (stereo not drawn)	-5	-214	17	-5	-28	3	13
O=[N+]([O-])c1ccc(N2CCN(c3cccc(Cl)c3)CC2)cn1	-2	53*	10	x	-24	-2	-12
O=C(CCc1nc2ccccc2c(=O)[nH]1)Nc1nc(-c2cccs2)cs1	-3	-2	4	17	-2	65*	x
Cc1ccc(S(=O)(=O)N2CCCC(C(=O)Nc3c(C)n(C)n(-c4ccccc4)c3=O)C2)cc1 (stereo not drawn)	x	x	x	x	-10	x	x
COc1ccc(N2CC(C(=O)Nc3ccccc3N3CCCC3)CC2=O)c(OC)c1 (stereo not drawn)	-4	58*	-8	9	0	-1	13
COc1ccc(Cl)cc1Nc1cc(C)nc2ccccc12	12	54*	-29	-3	27	-16	23
COc1cc2ccccc2cc1C(=O)Nc1ccc(C)cn1	-103	-159	-160	7	-39	-4	-112
O=C(N/N=C/c1ccsc1)c1cc(-c2ccncc2)nc2ccccc12	44	55*	-75	27	-33	2	19
C(#CC1=CCCCC1)CNCc1ccccc1	x	x	x	x	9	x	x
COC(=O)[C@]12C[C@H](CC(=O)NCc3cccc(C(F)(F)F)c3)C(=O)N(Cc3ccc4c(c3)OCO4)C1=C[C@H](C(C)(C)C)O[C@@H]2C	x	x	x	x	20	x	x
CN(C)c1ccc(-c2nn3c(-c4ccccc4Cl)nnc3s2)cc1	18	75*	25	35	4	-10	63*
COc1ccc(C(=O)Cn2c(=N)n(C)c3ccccc32)cc1	-37	-124	-199	-1	-9	-10	x
COc1cc(OC)cc(C(=O)Nc2ccc(N3CCN(C(=O)c4cccs4)CC3)cc2)c1	6	64*	-63	0	0	5	20
Cc1nc2ccc3nc(NC(=O)c4ccc5c(c4)OCCO5)sc3c2s1	-15	-22	-11	x	-3	3	x
O=C(OCc1cn(Cc2ccccc2C(F)(F)F)nn1)N1CCOCC1	x	x	x	x	7	x	x
